# Reference: the supplement of paper PMC11006884
# Of roughly 6,500 targets only a part is listed; those with a hit were picked by preference. About 2% of all pairs of compound and target were hits.
# Compound: COC(=O)C#Cc1ccccc1 [methyl 3-phenylpropiolate]
# Test: log2 ratio of iodoacetamide-alkyne labeling of the cysteine site, DMSO over compound (competition); higher = stronger covalent engagement of the cysteine by the compound, active = 1 or more
# Conditions: 500 µM; treatment time 1 h; system: HEK293T cell lysate
# Outline: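 Electrophile (500 µM) or vehicle was added to HEK293T lysate (2 mg/mL) for 1 h at ambient temperature before iodoacetamide alkyne labelling (1 h) and click coupling to sCIP-TMT reagents. After pooling, overnight trypsin digestion at 37 °C, streptavidin enrichment and acid elution, peptides were measured by Orbitrap Eclipse LC-MS/MS with FAIMS and quantified in FragPipe. Each cysteine's log2 competition ratio compares mean control-channel with mean compound-channel reporter intensity, control over compound. Data came from duplicate channels across three replicates, excluding cysteines quantified in only one replicate.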
row,Target,log2 ratio of iodoacetamide-alkyne labeling
1,INTS1 C643 (UniProt Q8N201),0.127 (inactive)
2,MYBBP1A C1031 (UniProt Q9BQG0),0.225 (inactive)
3,UniProt Q8WYL5_C626,1.19 (active)
4,UniProt Q7Z5K2_C251,0.11 (inactive)
5,CEP128 C915 (UniProt Q6ZU80),0.335 (inactive)
6,HEATR6 C360 (UniProt Q6AI08),0.657 (inactive)
7,TMEM192 C266 (UniProt Q8IY95),0.418 (inactive)
8,UniProt Q7RTV0_C46,0.211 (inactive)
9,PHIP C954 (UniProt Q8WWQ0),1.46 (active)
10,FTSJ3 C197 (UniProt Q8IY81),0.103 (inactive)
11,CISD2 C92 (UniProt Q8N5K1),0.0262 (inactive)
12,NGLY1 C197 (UniProt Q96IV0),0.0457 (inactive)
13,SECISBP2L C544 (UniProt Q93073),0.341 (inactive)
14,ARID2 C1512 (UniProt Q68CP9),0.438 (inactive)
15,ZNF428 C93 (UniProt Q96B54),0.191 (inactive)
16,PHF3 C1616 (UniProt Q92576),1.14 (active)
17,UniProt Q7Z2T5_C265,0.161 (inactive)
18,UniProt Q86Y56_C409,0.492 (inactive)
19,MYBBP1A C968 (UniProt Q9BQG0),0.274 (inactive)
20,TSR2 C17 (UniProt Q969E8),0.599 (inactive)
21,SECISBP2 C719 (UniProt Q96T21),-0.258 (inactive)
22,NCAPG C202 (UniProt Q9BPX3),0.0426 (inactive)
